Assay outcomes (PubChem)
Compounds with a hit are over-represented: about 0.82% of the library has one in this group of screens.
IP6K1 inh – Primary qHTS assay for small molecule inhibitors of Inositol hexaphosphate kinase 1 (IP6K1). Inositol hexakisphosphate kinase 1 (Homo sapiens), Q92551. hit rate 0.81% among 140,000. IP6K1 kinase, ADP-Glo luminescence, 2 h; hits give low values. AID 1645851, 2021. activity change, % (series mostly up to about 58 µM); in the data active = activity change below about -25%
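ADP-Glo luminescence measures ADP made by human IP6K1 during a 2 h RT reaction with ATP/IP6 (mix at 1.3 mM/130 uM); top library doses 57.5 and 19.1 uM final.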
GPT2 inhibitor – Primary qHTS assay for inhibitors of Glutamate pyruvate transaminase 2 (GPT2); Alanine aminotransferase 2 (Homo sapiens), Q8TD30; Recombinant GPT2, coupled pyruvate oxidase/HRP Amplex Red fluorescence; Potency, µM (series often up to 57.7 µM), without a hit: at the highest dose activity change, negative = inhibition, usual class: inhibitors; hit rate 0.25% among 100,000; AID 1671188, 2021; note: potency is the fitted concentration of half-maximal effect; nearly all actives have a fitted effect of over 60% in size
Target sequence (Q8TD30 whole entry, looked up): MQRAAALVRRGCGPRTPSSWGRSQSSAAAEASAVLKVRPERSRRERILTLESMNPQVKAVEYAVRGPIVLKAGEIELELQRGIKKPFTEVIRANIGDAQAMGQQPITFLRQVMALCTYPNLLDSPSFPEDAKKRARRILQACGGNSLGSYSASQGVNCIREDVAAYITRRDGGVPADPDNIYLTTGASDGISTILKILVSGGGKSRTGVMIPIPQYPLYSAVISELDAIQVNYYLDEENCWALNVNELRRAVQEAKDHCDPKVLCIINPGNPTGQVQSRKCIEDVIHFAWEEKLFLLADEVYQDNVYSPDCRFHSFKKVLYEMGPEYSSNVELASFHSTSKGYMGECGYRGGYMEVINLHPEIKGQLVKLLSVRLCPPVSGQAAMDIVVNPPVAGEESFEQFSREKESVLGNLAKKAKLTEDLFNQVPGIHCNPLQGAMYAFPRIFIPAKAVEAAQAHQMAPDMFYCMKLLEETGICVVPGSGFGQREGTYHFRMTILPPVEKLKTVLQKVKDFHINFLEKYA
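Inhibition is scored from Amplex Red fluorescence generated when pyruvate oxidase and HRP act on pyruvate released by GPT2. Reactions contain 10ng/uL enzyme, 250uM a-KG and 2mM L-alanine and run 30 min at room temperature.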
IP6K1 conf – Confirmatory qHTS assay for small molecule inhibitors of Inositol hexaphosphate kinase 1 (IP6K1); shares compounds with IP6K1 inh; recombinant IP6K1 kinase, ADP-Glo luminescence, 2 h; Potency, µM (series often up to 49 µM), inactives show at the top dose activity change, negative = inhibition, most hits filed as inhibitors; hit rate 13% among 1,200; AID 1645852, 2021; note: potency is the fitted concentration of half-maximal effect; nearly all actives have a fitted effect of over 65% in size
Starred values were filed as active, the others as inactive; i = inactive; ? = inconclusive; . = no result shown; [ ] = dose if it differs, or a comment. Unless noted, calls come from the whole dose curve; as a rule, active = well fitted curve in the direction sought with a large enough effect; inconclusive = small, poorly fitted or top-dose-only effect, or another doubt; inactive = no such curve, though single readings can be large; an effect the other way counts as inactive or inconclusive. % is set by controls: 0 for no effect and ±100 for the full control effect.

SMILES | IP6K1 inh | GPT2 inhibitor | IP6K1 conf
CC(=O)c1cccc(NC(=O)Cn2ccn3nc(-c4ccc(F)cc4)c(CO)c3c2=O)c1 | -30* | i | -13%
CCOc1cccc(-c2nc3ccccc3c(=O)o2)c1 | -29* | . | ?
COc1ccccc1-c1cc(C(=O)N(C)C)c2cnn(C)c2n1 | -4 | -2% | .
C[C@@H]1CN(c2cc(C3CC(O)C3)ncn2)C[C@H](C)O1 (some centres not stated) | -31* | -29%[11.5 µM] | -1%
Cn1ncc(Cl)c1-c1cc(C(=O)N[C@H](CN)Cc2ccc(F)c(F)c2)oc1Cl | -2 | -8% | .
Cc1ccsc1/C=C/C1=NCCCN1C | -33* | ? | -1%
CN1CCC2(CCC1=O)CN(Cc1nc(C(N)=O)no1)CCN2C (configuration not stated) | 10 | 3% | .
O=C(NCc1nnc2n1C(C(=O)N1CCN(c3ncccn3)CC1)CC2)Nc1cccnc1 (configuration not stated) | 10 | i | .
Cn1cc(-c2ccc3nnc(Sc4ccc5ncccc5c4)n3n2)cn1 | . | 3% | .
CN1CC2(CCN(C(=O)c3ccccc3-c3nn[nH]n3)CC2)CC1C(=O)O (configuration not stated) | -38* | 0%[11.5 µM] | -14%
Cc1cc(C)cc(OC(=O)c2snnc2C)c1 | -35* | . | -12%
CCc1ccc(NC(=O)C(NS(=O)(=O)c2cccc3nsnc23)c2ccccc2)cc1 (configuration not stated) | 15 | . | .
CC1CN(C(=O)CCC(=O)NCc2ccccc2)c2cc(Cl)ccc2O1 (configuration not stated) | -5 | . | .
COc1ccc(NC(=O)CSc2n[nH]c(-c3ccccc3)n2)cc1Cl | -23 | . | .
Cc1ccc(NC(=O)c2nc(S(C)(=O)=O)ncc2N(Cc2ccco2)Cc2cccs2)cc1C | -14 | . | .
O=C(Nc1ccc(S(=O)(=O)Nc2ncccn2)cc1)c1ccccc1Cl | -4 | . | .
Cc1ccc(Nc2ccnc(N3CCCC3C(=O)NCC(F)F)n2)cc1 (configuration not stated) | 11 | i | .
O=C(N[C@@H]1CN(Cc2ccccn2)CCC[C@H]1O)c1ccc(OCc2ccccc2)cc1 | -33* | ? | 17%
Cc1ccc2c(=O)cc(C(=O)Nc3ccc(S(=O)(=O)N4CCCCC4)cc3)oc2c1C | 20 | . | .
COc1ccc2nc(N3CCN(C(=O)CS(=O)(=O)c4ccc(C)cc4)CC3)sc2c1 | -29* | . | -14%
CCc1ccccc1Nc1nn2c(=O)c3ccc(C(=O)NCc4cccs4)cc3nc2s1 | -3 | . | .
CNC(=O)c1cc(-c2ccc([S+](C)(=O)[O-])cc2)cc2c1OCCN2Cc1cccnc1 | -7 | ? | .
COc1cc(CN2CCN(S(=O)(=O)c3ccc(F)cc3)CC2)cc(OC)c1OC | -34* | . | 2%
O=C(C1CCCN1[S+](=O)([O-])c1ccccc1)N1CCC(c2nc3ccncc3[nH]2)CC1 (configuration not stated) | 18 | -15% | .
CCCCNC(=O)CN1CCN(c2ncc(NC(=O)c3ccc(Cl)cc3)cc2C(=O)O)CC1 | -59* | . | ?
SMILES | IP6K1 inh | GPT2 inhibitor | IP6K1 conf
NC(=O)CCc1ccc(CC2CCN(C(=O)c3cccnc3)CC2)cc1 | 28 | -2% | .
CN(C1CCc2nn(CC3CC3)c(=O)n2CC1)S(=O)(=O)c1ccc2c(c1)OCCO2 (configuration not stated) | -6 | i | .
COc1ccccc1CNC(=O)c1cc2c(s1)-c1ccccc1OC2 | 13 | . | .
COc1ccc(S(=O)(=O)N(CC(=O)NCc2ccc(C)cc2)c2ccc(Cl)cc2)cc1 | 33 | . | .
COc1ccccc1-c1nc2c(c(SCc3cc(C)ccc3C)n1)Cc1c(CO)cnc(C)c1O2 | -27* | . | -4%
Cc1ccc2c(CNCc3cccc(Cl)c3)c(C(=O)O)n(Cc3ccc(F)cc3Cl)c2c1 | -27* | . | 17%
COc1ccc(OC)c(NC(=O)Cn2nc3n(c2=O)CCCCC3)c1 | 11 | i | .
Cc1noc(C2CC3(CCN(C(=O)c4nn(C)c5ccccc45)CC3)CN2C)n1 (configuration not stated) | -3 | i | .
COC(=O)N1CCC(N2C(=O)c3c(c(C)nn3-c3ccccc3)C2C)CC1 (configuration not stated) | 1 | . | .
COc1ccccc1NC(=O)Cn1nc2c3cc(F)ccc3n(Cc3cccc(C)c3)cc-2c1=O | 7 | . | .
CC(C)C[C@@H]1N[C@H](C(=O)N2CCN(C)CC2)Cc2c[nH]c3cccc1c23 | 4 | 1%[88.5 µM] | .
